Experimental data: PubChem BioAssay (NCATS)
Results filed as inconclusive are left out. Values without a mark were called inactive. The call rests on the fitted dose curve; in most records, active means well fitted inhibition curve with a large enough effect; inconclusive means small, poorly fitted or top-dose-only effect; inactive means flat fitted curve, though single readings scatter.

Target: Aldehyde dehydrogenase, mitochondrial (Homo sapiens) (UniProt P05091)
Experiment: qHTS for Inhibitors of the Aldehyde Dehydrogenase Family (ALDH2) Primary screen (AID 2061308);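 further: plate controls were vehicle for no effect and reference inhibitor for full effect; nearly all actives have a fitted effect of over 55% in size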
Settings: ALDH2 enzyme inhibition qHTS, 1536-well; series mostly up to 56 µM; activity change, negative = inhibition: at the top concentration

| Compound | activity change, negative = inhibition |
| --- | --- |
| CCOc1ccc(CCNC(=O)Cc2ccccc2)cc1OCC | -11.3% |
| COc1ccc(C[C@H](C(=O)O)N2C(=O)c3ccc(C(=O)O)cc3C2=O)cc1 | 2.68% |
| O=C(Nc1ccc(S(=O)(=O)Nc2nccs2)cc1)C1CCC2(CCC2)CC1 | 9.76% |
| CC(=O)Nc1sc2c(c1-c1nc(-c3ccccc3)cs1)CCN(C(C)C)C2 | 13.1% |
| Cc1ccc(OCCn2c(CCNC(=O)c3ccc(C#N)cc3)nc3ccccc32)cc1 | -5.92% |
| CNc1oc(-c2cccc3ccccc23)nc1C(=O)OC | 5.46% |
| NC(=O)C1CCN(c2nc(-c3ccc(C(F)(F)F)cc3)cs2)CC1 | 5.98% |
| COc1ccc(C(=O)Nc2nc(-c3ccccc3)cs2)c(OC)c1 | 1.72% |
| CCOc1ccc(CCNC(=O)c2cc3ccccc3n2Cc2cc(C)cc(C)n2)cc1OCC | 10.5% |
| O=C1CCCC2=C1C(c1[nH]ncc1Cl)N=C(Nc1nc3cc([S+](=O)([O-])N4CCOCC4)ccc3o1)N2 (stereo not given) | -2.82% |
| O=C(Nc1ccc(Cl)c(Cl)c1)Nc1nnc(-c2ccc(F)cc2)s1 | -4.5% |
| O=C(Nc1ccc(Br)cc1)Nc1nnc(-c2ccncc2)s1 | 1.61% |
| CC(=O)c1cccc(-c2ccc(-c3nc4ccccc4c(=O)[nH]3)o2)c1 | -10.7% |
| CCOc1ccc(CCNC(=O)c2cc3sccc3n2C)cc1OCC | -15.4% |
| NS(=O)(=O)c1ccc(Nc2nc(-c3ccccc3)cs2)cc1 | 1.33% |
| Cc1ccc(S(=O)(=O)Nc2ccc(C(=O)Nc3nc(-c4ccc(Cl)cc4)cs3)cc2)cc1 | -7.83% |
| Cn1nnnc1Sc1ncnc2scc(-c3cccc([N+](=O)[O-])c3)c12 | 2.1% |
| O=C(O)c1ccc2c(c1)C(=O)N([C@H](Cc1cccc3ccccc13)C(=O)O)C2=O | -4.64% |
| O=[S+]([O-])(Nc1ccc(C2CCNCC2)cc1)c1ccc(NCc2ccc(Br)cc2O)cc1 | -0.528% |
| Cc1cc(C)nc(NC(=S)N2CCN(c3ccc(C(=O)O)cc3)CC2)c1 | -6.97% |

| Compound | activity change, negative = inhibition |
| --- | --- |
| CNc1nnc(-c2cccc3ccccc23)o1 | 7.49% |
| Cc1ccc(-c2ccc(=O)n(CC(=O)NCCc3ccccc3)n2)cn1 | -5.26% |
| Cc1ccc(NC(=O)c2ccncc2NS(=O)(=O)c2ccc(C)cc2)cc1 | -0.024% |
| CCCCNc1nc(C)nc2c1nc(-c1ccccc1)n2C1CCN(Cc2ccccc2)C1 (stereo not given) | 4.89% |
| CC(C)(C)OC(=O)n1c2ccsc2c2cnn(Cc3ccccc3F)c(=O)c21 | 5.25% |
| CC(C)(C)OC(=O)NCc1nnc(-c2cc3ccccc3[nH]2)s1 | 0.478% |
| Cc1ccc(OCCn2c(CCNC(=O)Cc3cc(F)ccc3F)nc3ccccc32)cc1 | -16.2% |
| NC(=O)C1CCN(c2nc(-c3ccccc3C(F)(F)F)cs2)CC1 | 13.4% |
| N#CCC(C1CCCC1)n1cc(-c2ncnc3[nH]ccc23)cn1 (stereo not given) | 13.5% |
| O=C(Nc1ccc(Cl)c(Cl)c1)Nc1nnc(Br)s1 | 2.4% |
| O=C(Nc1cccnc1)C1CCCCC1 | -8.64% |
| Cc1ccc(CNc2ncc(N3CCCCC3)cn2)cc1 | 6.48% |
| O=C(Nc1ccccc1)Nc1nnc(-c2ccncc2)s1 | 1.14% |
| O=C(Nc1ccc(Cl)c([N+](=O)[O-])c1)Nc1nnc(C2CCCCC2)s1 | 2.33% |
| CNC(=O)C1=C(C)NC(Nc2nc3ccccc3o2)=NC1c1nn(C)cc1Cl (stereo not given) | -22.1% |
| Cc1cc(NC(=O)Nc2nnc(C3CCCCC3)s2)ccc1Cl | 0.662% |
| Cc1ccc(C2=NN(CC(=O)NCCc3ccccc3)C(=O)C2)cc1 | 7.18% |
| C=C1C(=O)OC2C3=C(C)C(=O)CC3C(C)CC(O)C12 (stereo not given) | 1.97% |
| O=C(Cn1nc(-c2ccc(OC(F)(F)F)cc2)ccc1=O)NCCc1ccccc1 | 2.46% |
| Cc1cccc(-c2ccc3ncnc(NCc4cccnc4)c3c2)c1 | -6.2% |
